Measurements taken from PubChem BioAssay (NCATS).
Results filed as inconclusive are left out. Values without a mark were called inactive. The source made the active and inactive calls. Calls follow the shape of the dose curve; as a rule, active = well fitted inhibition curve with a large enough effect; inconclusive = small, poorly fitted or top-dose-only effect; inactive = no such curve, though single readings can be large or run the other way.

Assay: Secretion counterscreen for inhibitors of the SERCaMP assay screened against the NCATS CANVASS Library (AID 1347390);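 also: light from luciferase secreted into medium read as a measure of general secretion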
Conditions: SH-SY5Y constitutive GLuc secretion, luminescence, 20 h; series mostly up to 76.6 µM; activity change, negative = inhibition: at the top concentration
Text: Natural products and their derivatives continue to be wellsprings of nascent therapeutic potential. However, many laboratories have limited resources for biological evaluation, leaving their previously isolated or synthesized compounds largely or completely untested. To address this issue, the Canvass library of natural products was assembled (https://tripod.nih.gov/canvass), in collaboration with academic and industry researchers, for quantitative high-throughput screening (qHTS) across a diverse set of cell-based and biochemical assays. The pure (>85% purity by liquid chromatography/mass spectrometry [LC/MS]) Canvass library of 346 natural products were submitted by 45 academic laboratories and companies around the world. We collected pure natural products to circumvent deconvolution and structure elucidation due to time and resource limitations. The library was formatted into 1536-well plates and evaluated in 50 qHTS (in an 11-pnt concentration series) bioassays with broad scope of disease-relevant mechanisms. The resulting data set from 50 different assays was then systematically analyzed to identify overall trends and specific natural products with interesting biological activities. Reported herein are the results of each individual qHTS and their corresponding assay protocol. Compounds that interfere with the secretory pathway can show activity in the SERCaMP assay. This type of false positive is identified using a constitutively secreted GLuc reporter. National Center for Advancing Translational Sciences (NCAwsTS), Rockville, MD National Institute of Health (NIH), Bethesda, Maryland
SERCaMP secretion assay protocol: 1. In a white-solid bottom 1536-well tissue culture plate (Corning 7494), 5 uL of SH-SY5Y-GLuc STOP cells were dispensed using a Multidrop Combi (Thermo Fisher Scientific) at a final concentration of 1000 cells / well. 2. The assay plates were incubated for 4 hours at 37C, 5% CO2, 95% humidity to acclimate and attach. 3. […] of compounds (in DMSO; columns 5-48), and positive control Brefeldin A (1 mM; 1:2 dilution; 16-points; n = 2; column 2, rows 1-32) were pin transferred into the assay plates using the Kalypsis pin tool (Wako USA) equipped with a 1536-well pin heads. This yields a final concentration range of 0.0001 - 4.6 uM for the Brefeldin A and 0.001 - 77 uM for the compounds. 4. The assay plates were incubated for 20 hours at 37C, 5% CO2, 95% humidity. 5. After incubation, 1 uL of (7x) substrate Coelenterazine (diluted 1:200 in Pierce Glow Assay buffer) was dispensed into columns 1 - 48, rows 1 - 32. 6. The plates were centrifuged for 5 seconds at 1000 rpm. 7. Luminescence signal was obtained via the ViewLux plate reader (Perkin Elmer) using the clear emission filter and 1x binning, 5 seconds exposure settings.
% is scaled to controls: 0 for no effect and ±100 for the full control effect; potency is read from the fitted curve at half-maximal effect.

SMILES	Potency	activity change, negative = inhibition
O=C(c1ccccc1O)c1[nH]c(Cl)c(Cl)c1-n1c(C(=O)c2ccccc2O)cc(Cl)c1Cl	19.3 µM (active)	–
CC1=CC(=O)C2=C(C)C[C@H](O)[C@@H]3[C@H](OC(=O)[C@@H]3C)[C@@H]12	–	41.6%
C[C@@H]1CC[C@@H](c2ccoc2)N2C[C@@]3(CC[C@@H]12)CS[C@@]1(CC[C@H]2[C@H](C)CC[C@@H](c4ccoc4)N2[C@@H]1O)C3	12.2 µM (active)	–
C[C@]12CC(O)C3[C@@H](CCC4C[C@@H](O)CC[C@@]43CO)[C@@]1(O)CCC2C1=CC(=O)OC1 (stereo partly specified)	–	18.7%
CC(=O)N[C@H]1CCN2CCC[C@H]12	–	-23.2% [at 171 µM]
CNCCc1ccc(O)cc1	–	-11.5%
CO[C@@H](/C=C/CC/C=C/C(=O)O)[C@@H](O)[C@H](C)/C=C(\C)[C@@H](O)[C@H](C)C(=O)CCCC1CC(=O)NC(=O)C1	–	26.7%
CO[C@H](c1ccccc1)[C@H]1NC(=O)C(C)NC(=O)C(C[C@@H](C)CO)N(C)C(=O)[C@@H](C(O)c2cn(C(C)(C)C3CO3)c3ccccc23)NC(=O)C(C(C)C=C(C)C)NC(=O)C(CC(C)C)N(C)C(=O)C(C(C)C)NC1=O (stereo partly specified)	–	16.2% [at 45.8 µM]
CO[C@@H](/C=C/CC/C=C/C(=O)O)[C@@H](O)[C@H](C)[C@@H](O)/C(C)=C/[C@H](C)C(=O)CCCC1CC(=O)NC(=O)C1	–	-4.42%
CNCCc1c[nH]c2ccccc12	–	-27.3%
CCC[C@H]1CC[C@H]2[C@H](C)CCC[C@H]2N1	–	8.62%
c1ccc2c3c([nH]c2c1)CNCC3	–	17.6%
CC[C@@H]1CN2CC[C@@]3(O)C(=Nc4cccc(OC)c43)[C@@H]2C[C@@H]1/C(=C\OC)C(=O)OC	–	29%
CCN1C[C@]2(C)CC[C@H](O)[C@]34C1C(C[C@H]23)[C@@]12CC[C@H](CC14)[C@](O)(COC(=O)c1ccc(OC)c(OC)c1)[C@H]2O (stereo partly specified)	–	-0.236%
C/C=C1/CN2CC[C@]34C(=Nc5ccccc53)[C@@H]2C[C@@H]1[C@H]4C(=O)OC	–	-1.77% [at 152 µM]
NCCc1ccccc1	–	-16%
CCC(=O)CCCCC[C@@H]1NC(=O)[C@H]2CCCCN2C(=O)[C@H]([C@@H](C)CC)NC(=O)[C@H](Cc2cn(OC)c3ccccc23)NC1=O	–	205%
COC(=O)C1=C2Nc3ccccc3[C@@]23CCN2CC(C(C)=O)C1C[C@H]23 (stereo partly specified)	–	8.32%
CC[N@@+]1([O-])C[C@]2(C)CC[C@@H](O)[C@@]34C5C[C@H]6CC[C@@]5(C(C[C@H]23)C41)[C@H](O)[C@@]6(O)CO (stereo partly specified)	–	10.5%
COc1ccc(C23Oc4cc(OC)cc(OC)c4[C@](O)([C@H](c4ccccc4)C2C(=O)NCCCCNC(=O)c2ccccc2)[C@@H]3O)cc1 (stereo partly specified)	–	-21.5%
CCN1C[C@]2(C)CC[C@@H](O)[C@]34C1[C@H](C[C@H]23)C12CCC(CC14)[C@](O)(CO)[C@H]2O (stereo partly specified)	–	11.3%
COc1ccc2c(c1)[nH]c1c(C)nccc12	62.7 µM (active)	–
CNCCc1ccccc1	–	-3.5%
CN1C(=O)[C@]23CC4C(C)(C)[C@@]5(C[C@@]41CN2CC[C@@]3(C)O)C(=O)Nc1c5ccc2c1OC=CC(C)(C)O2 (stereo partly specified)	–	-25%
CC=C1CN(C=O)[C@H]2C[C@@H]1[C@@H](C(=O)OC)[C@@]13CCOC21Nc1ccccc13 (stereo partly specified)	–	18.9%
CCCCC[C@@H]1OC(=O)[C@@H](C)N(C)C(=O)[C@H](CCCCC)OC(=O)C(C)N(C)C(=O)[C@H](CCCCC)OC(=O)[C@@H](C)N(C)C(=O)[C@H](CCCCC)OC(=O)C(C)N(C)C1=O (stereo partly specified)	–	-54.6%
